25 molecules from the supplement of paper PMC10037445 can be followed below.

In assay [1] the test system is RAW-Dual. Description: NF-kB SEAP reporter activity, fold change vs agonist alone; higher = enhanced NF-kB activity. The method, boiled down:
(§1)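 Supernatant from RAW-Dual macrophages was read after 20 hours for IRF by QuantiLuc luminescence and for NF-κB by QuantiBlue absorbance at 620 nm. The cells (50,000 cells/well in DMEM, 384-well plates, 37 °C, 5% CO2) had received 50 nL of library stock by pin tool and, 1 h later, a PRR agonist. Reporter activity is expressed relative to agonist-alone wells as fold change, and wells were flagged cytotoxic if IncuCyte confluency was under 70% of agonist controls in both mask sets.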

Assay [2] has as its system RAW-Dual. Briefly: NF-kB SEAP reporter activity, fold change vs agonist alone; cytotoxicity flag (confluency mask): not cytotoxic; higher = enhanced NF-kB activity. The method, boiled down: as §1
In assay [3] the test system is RAW-Dual. Briefly: NF-kB SEAP reporter activity, fold change vs agonist alone; cytotoxicity flag (confluency mask): cytotoxic (confluency <70% of control); higher = enhanced NF-kB activity. The method, boiled down:
as §1

Where [4] appears, read: library stock concentration (final ~1000-fold dilution): 10 mM, cytotoxicity flag (confluency mask): not cytotoxic, agonist: MPLA (TLR4) […].
Setting [5] is: agonist: ODN 1826 (TLR9) 0.5 ug/mL.
[6] abbreviates: agonist: Pam2CSK4 (TLR2/6) 0.1 ug/mL.
[7] abbreviates: agonist: Pam3CSK4 (TLR2/1) 0.1 ug/mL.
The mark [8] stands for this setting: library stock concentration (final ~1000-fold dilution): 10 mM, cytotoxicity flag (confluency mask): not cytotoxic, agonist: Imiquimod (TLR7) […].
The mark [9] stands for this setting: library stock concentration (final ~1000-fold dilution): 10 mM, cytotoxicity flag (confluency mask): cytotoxic (confluency <70% of control), agonist: Imiquimod (TLR7) […].
Where [10] appears, read: library stock concentration (final ~1000-fold dilution): 10 mM, cytotoxicity flag (confluency mask): cytotoxic (confluency <70% of control), agonist: MPLA (TLR4) […].
Where [11] appears, read: library stock concentration (final ~1000-fold dilution): 2 mM, cytotoxicity flag (confluency mask): not cytotoxic, agonist: Imiquimod (TLR7) […].
[12] abbreviates: library stock concentration (final ~1000-fold dilution): 2 mM, cytotoxicity flag (confluency mask): not cytotoxic, agonist: MPLA (TLR4) […].

Whole data set: some 2,900 compounds, median “NF-kB SEAP reporter activity, fold change vs agonist alone” near 0.99, cut for the highest 2% near 2.6. This is one part of a sample in which the highest values are shown more often than they occur.

Consider `C=CC1(C)CC(OC(=O)CSCCN(CC)CC)C2(C)C(C)CCC3(CCC(=O)C32)C(C)C1O` (stereo not drawn), for which the “NF-kB SEAP reporter activity” value in the assay on RAW-Dual [1] (setting [4]) was 1.12.
Turning to `C=CC1(C)CC(OC(=O)CSCCN(CC)CC)C2(C)C(C)CCC3(CCC(=O)C32)C(C)C1O` (stereo not drawn) (library stock concentration (final ~1000-fold dilution): 10 mM), the “NF-kB SEAP reporter activity” value in the assay on RAW-Dual [2] (agonist: LPS (TLR4) 0.1 ug/mL) is 1.56; with RAW-Dual [2] (setting [5]) it was 0.725; in the assay on RAW-Dual [2] (setting [6]), 1.11; in the assay on RAW-Dual [2] (setting [7]) it was 0.934.
As for `Nc1cccc2c1C(=O)N(C1CCC(=O)NC1=O)C2=O` (stereo not drawn) (library stock concentration (final ~1000-fold dilution): 10 mM), the “NF-kB SEAP reporter activity” value in the assay on RAW-Dual [2] (agonist: LPS (TLR4) 0.1 ug/mL) came to 1.16; with RAW-Dual [2] (setting [5]), 1.17; in the assay on RAW-Dual [2] (setting [6]), 1.08; with RAW-Dual [2] (setting [7]), 1.35.
In the case of `Cc1sc2c(c1C)C(c1ccc(Cl)cc1)=NC(CC(=O)NCCCCNC(=O)COc1cccc3c1C(=O)N(C1CCC(=O)NC1=O)C3=O)c1nnc(C)n1-2` (stereo not drawn) (library stock concentration (final ~1000-fold dilution): 10 mM), the “NF-kB SEAP reporter activity” value with RAW-Dual [3] (agonist: LPS (TLR4) 0.1 ug/mL) is 7.56; in the assay with RAW-Dual [3] (setting [5]), 3.05; with RAW-Dual [3] (setting [6]), 1.99; in the assay with RAW-Dual [3] (setting [7]), 3.03.
Take `Nc1cccc2c1C(=O)N(C1CCC(=O)NC1=O)C2=O` (stereo not drawn): the “NF-kB SEAP reporter activity” value with RAW-Dual [1] (setting [8]) is 1.6; with RAW-Dual [1] (setting [4]), 1.07.
On to `Cc1sc2c(c1C)C(c1ccc(Cl)cc1)=N[C@@H](CC(=O)NCCCCCCCCNC(=O)COc1cccc3c1C(=O)N(C1CCC(=O)NC1=O)C3=O)c1nnc(C)n1-2` (stereo partly drawn), for which the “NF-kB SEAP reporter activity” value came out at 1.73 with RAW-Dual [1] (setting [9]) and 2.44 in the assay on RAW-Dual [1] (setting [10]).
Regarding `Cc1sc2c(c1C)C(c1ccc(Cl)cc1)=NC(CC(=O)NCCCCNC(=O)COc1cccc3c1C(=O)N(C1CCC(=O)NC1=O)C3=O)c1nnc(C)n1-2` (stereo not drawn), the “NF-kB SEAP reporter activity” value turned out to be 1.89 in the assay with RAW-Dual [1] (setting [9]) and 2.59 in the assay on RAW-Dual [1] (setting [10]).
For the molecule `O=C1CCC(N2C(=O)c3ccccc3C2=O)C(=O)N1` (stereo not drawn) (library stock concentration (final ~1000-fold dilution): 10 mM), the “NF-kB SEAP reporter activity” value is 1.22 in the assay with RAW-Dual [2] (agonist: LPS (TLR4) 0.1 ug/mL), 1.01 in the assay on RAW-Dual [2] (setting [5]), 0.95 in the assay with RAW-Dual [2] (setting [6]) and 1.17 in the assay on RAW-Dual [2] (setting [7]).
`Cc1sc2c(c1C)C(c1ccc(Cl)cc1)=N[C@@H](CC(=O)NCCCCCCCCNC(=O)COc1cccc3c1C(=O)N(C1CCC(=O)NC1=O)C3=O)c1nnc(C)n1-2` (stereo partly drawn) (library stock concentration (final ~1000-fold dilution): 10 mM): the “NF-kB SEAP reporter activity” value with RAW-Dual [3] (agonist: LPS (TLR4) 0.1 ug/mL) came to 3.73; in the assay on RAW-Dual [3] (setting [5]), 1.84; in the assay with RAW-Dual [3] (setting [6]), 1.74; in the assay on RAW-Dual [3] (setting [7]), 3.
For `O=C1CCC(N2C(=O)c3ccccc3C2=O)C(=O)N1` (stereo not drawn), the “NF-kB SEAP reporter activity” value in the assay with RAW-Dual [1] (setting [8]) was 0.926; in the assay with RAW-Dual [1] (setting [4]), 0.792.
On to `C/C=C1/C2C=C(C)CC1(N)c1ccc(=O)[nH]c1C2` (stereo not drawn), for which the results for the “NF-kB SEAP reporter activity” value with RAW-Dual [1] (setting [11]) and in the assay with RAW-Dual [1] (setting [12]) were 0.822 and 1.1, respectively.
For `C/C=C1/C2C=C(C)CC1(N)c1ccc(=O)[nH]c1C2` (stereo not drawn) (library stock concentration (final ~1000-fold dilution): 2 mM), the “NF-kB SEAP reporter activity” value came out at 1.33 in the assay with RAW-Dual [2] (agonist: LPS (TLR4) 0.1 ug/mL), 1.01 with RAW-Dual [2] (setting [5]), 1.14 in the assay on RAW-Dual [2] (setting [6]) and 1.01 in the assay with RAW-Dual [2] (setting [7]).
Turning to `CC1c2cccc(O)c2C(=O)C2=C(O)C3(O)C(=O)C(C(N)=O)=C(O)C(N(C)C)C3C(O)C21.CC1c2cccc(O)c2C(=O)C2=C(O)C3(O)C(=O)C(C(N)=O)=C(O)C(N(C)C)C3C(O)C21.CCO.Cl.Cl.O` (stereo not drawn) (library stock concentration (final ~1000-fold dilution): 10 mM), the “NF-kB SEAP reporter activity” value amounted to 1.6 with RAW-Dual [2] (agonist: LPS (TLR4) 0.1 ug/mL), 0.969 with RAW-Dual [2] (setting [5]), 1.26 with RAW-Dual [2] (setting [6]) and 0.938 in the assay with RAW-Dual [2] (setting [7]).
Consider `CC1c2cccc(O)c2C(=O)C2=C(O)C3(O)C(=O)C(C(N)=O)=C(O)C(N(C)C)C3C(O)C21.CC1c2cccc(O)c2C(=O)C2=C(O)C3(O)C(=O)C(C(N)=O)=C(O)C(N(C)C)C3C(O)C21.CCO.Cl.Cl.O` (stereo not drawn), for which the “NF-kB SEAP reporter activity” value in the assay on RAW-Dual [1] (setting [8]) came to 0.998; with RAW-Dual [1] (setting [4]), 1.13.
Take `O=C(O)/C(S)=C/c1c[nH]c2ccc(F)cc12`: the “NF-kB SEAP reporter activity” value was found to be 0.865 in the assay with RAW-Dual [1] (setting [8]) and 1.08 in the assay with RAW-Dual [1] (setting [4]).
As to `O=C(O)/C(S)=C/c1c[nH]c2ccc(F)cc12` (library stock concentration (final ~1000-fold dilution): 10 mM), the “NF-kB SEAP reporter activity” value was 0.886 in the assay with RAW-Dual [2] (agonist: LPS (TLR4) 0.1 ug/mL), 0.864 in the assay on RAW-Dual [2] (setting [5]), 0.988 in the assay on RAW-Dual [2] (setting [6]) and 0.934 in the assay with RAW-Dual [2] (setting [7]).
With `COC(=O)C1=C(C)NC(C)=C(C(=O)OCCN2CCN(C(c3ccccc3)c3ccccc3)CC2)C1c1cccc([N+](=O)[O-])c1.Cl.Cl` (stereo not drawn), the entries for the “NF-kB SEAP reporter activity” value with RAW-Dual [1] (setting [8]) and in the assay on RAW-Dual [1] (setting [4]) were 0.58 and 0.873, respectively.
As to `COC(=O)C1=C(C)NC(C)=C(C(=O)OCCN2CCN(C(c3ccccc3)c3ccccc3)CC2)C1c1cccc([N+](=O)[O-])c1.Cl.Cl` (stereo not drawn) (library stock concentration (final ~1000-fold dilution): 10 mM), the “NF-kB SEAP reporter activity” value in the assay on RAW-Dual [2] (agonist: LPS (TLR4) 0.1 ug/mL) turned out to be 0.834; with RAW-Dual [2] (setting [5]), 0.364; with RAW-Dual [2] (setting [6]) it was 0.241; in the assay on RAW-Dual [2] (setting [7]), 0.405.
Regarding `CN(C)CCOC(c1ccccc1)c1ccccc1.Cl` (library stock concentration (final ~1000-fold dilution): 10 mM), the “NF-kB SEAP reporter activity” value worked out at 1.27 with RAW-Dual [2] (agonist: LPS (TLR4) 0.1 ug/mL), 0.728 in the assay with RAW-Dual [2] (setting [5]), 0.917 in the assay with RAW-Dual [2] (setting [6]) and 1.1 in the assay on RAW-Dual [2] (setting [7]).
For the molecule `CN(C)CCOC(c1ccccc1)c1ccccc1.Cl`, the “NF-kB SEAP reporter activity” value with RAW-Dual [1] (setting [8]) was 1.39; in the assay on RAW-Dual [1] (setting [4]), 0.886.
Regarding `Cn1cc(CC(N)C(=O)O)c2ccccc21` (stereo not drawn), the “NF-kB SEAP reporter activity” value came to 0.994 with RAW-Dual [1] (setting [11]) and 1.05 in the assay with RAW-Dual [1] (setting [12]).
With `Cl.Cn1cc(C(=O)C2CCc3nc[nH]c3C2)c2ccccc21` (stereo not drawn) (library stock concentration (final ~1000-fold dilution): 10 mM), the “NF-kB SEAP reporter activity” value in the assay on RAW-Dual [2] (agonist: LPS (TLR4) 0.1 ug/mL) was 1.01; in the assay with RAW-Dual [2] (setting [5]) it was 0.67; in the assay on RAW-Dual [2] (setting [6]), 0.928; in the assay on RAW-Dual [2] (setting [7]), 0.877.
With `Cl.Cl.Cn1cc(CNCC2CCN(c3ncc(C(=O)NO)cn3)CC2)c2ccccc21`, the figures for the “NF-kB SEAP reporter activity” value with RAW-Dual [1] (setting [9]) and in the assay on RAW-Dual [1] (setting [10]) were 2.52 and 2.65, respectively.
`Cl.Cn1cc(C(=O)C2CCc3nc[nH]c3C2)c2ccccc21` (stereo not drawn): the “NF-kB SEAP reporter activity” value with RAW-Dual [1] (setting [8]) was 0.775; in the assay with RAW-Dual [1] (setting [4]), 0.816.
For `Cn1cc(CC(N)C(=O)O)c2ccccc21` (stereo not drawn) (library stock concentration (final ~1000-fold dilution): 2 mM), the “NF-kB SEAP reporter activity” value in the assay with RAW-Dual [2] (agonist: LPS (TLR4) 0.1 ug/mL) is 1.05; in the assay with RAW-Dual [2] (setting [5]), 1.22; in the assay with RAW-Dual [2] (setting [6]) it was 1.19; with RAW-Dual [2] (setting [7]) it was 1.05.
